Pf growth 96h – Primary qHTS for delayed death inhibitors of the malarial parasite plastid, 96 hour incubation; P. falciparum luciferase reporter growth, 96 h; AID 504834, 2011; hit rate 6.9% among 320,000; Potency, µM (highest dose often 28.7 µM), without a hit: at the highest dose activity change, negative = inhibition, hits mostly inhibitors; also: potency is read from the fitted curve at half-maximal effect; % is scaled to controls: 0 for no effect and ±100 for the full control effect
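Luminescence readout: decreased luciferase signal marks inhibited growth of reporter-expressing P. falciparum in infected red cells (2% hematocrit, 0.05% parasitemia final), exposed to compound two generations (96 h, 37 C, 5% CO2).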
Cycloheximide cs – Cycloheximide Counterscreen for Small Molecule Inhibitors of Shiga Toxin. hit rate 12% among 300,000. AID 2314, 2010. cell reporter, cycloheximide protein synthesis inhibition counterscreen. max response, %; in the data active = max response mostly above about 13%, no sharp cut-off; inactive = mostly below about 14%; also: read at 38.3 µM for the half of the compounds with a filed dose; 0% is about no effect
Pf growth 48h – Primary qHTS for delayed death inhibitors of the malarial parasite plastid, 48 hour incubation. P. falciparum luciferase growth in erythrocytes, 48 h. Potency, µM (highest dose often 28.7 µM), for the others: at the top dose activity change, negative = inhibition, hits mostly inhibitors. hit rate 5.9% among 310,000; also: potency is read from the fitted curve at half-maximal effect; % is scaled to controls: 0 for no effect and ±100 for the full control effect
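First compound was added to culture medium, then infected red cells at 0.1% parasitemia and 2% hematocrit (final). After incubation at 37 C under 5% CO2, luciferase detection reagent was dispensed and light output recorded.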
Shiga inhibitor – A qHTS for Small Molecule Inhibitors of Shiga Toxin; Vero cells, Shiga toxin protein synthesis inhibition reporter; inhibition, % at 38.7 µM; hit rate 9.2% among 290,000; AID 2315, 2010; in the data active = inhibition mostly above about 28%, no sharp cut-off; inactive = mostly below about 43%; also: 0% is about no effect
Starred values were filed as active, the others as inactive; i = inactive; ? = inconclusive; . = no result given; [ ] = another dose, or the depositor's remark. Most compounds without a hit are left out; they make up all but 21% or so of the library. Unless noted, calls follow the shape of the dose curve; as a rule, active = well fitted inhibition curve with a large enough effect; inconclusive = small, poorly fitted or top-dose-only effect, or another doubt; inactive = no such curve, though single readings can be large or run the other way.

SMILES | Pf growth 96h | Cycloheximide cs | Pf growth 48h | Shiga inhibitor
Clc1ccccc1CNc1ncnc2nc[nH]c12 | ? | 4 | ? | 11
COc1ccc(C(=O)NCCCNC(=O)c2cnccn2)cc1 | -12% | 4 | 9% | 36
Cc1cc(C)nc(N/N=C/c2ccccc2OCc2ccc(Cl)cc2)n1 | ? | 13 | -13% | 41
O=C(c1cc(COc2c(F)cccc2F)on1)N(Cc1ccccc1)CC1CC1 | -16% | 18* | 1% | 27
COC(=O)c1ccc(OC(=O)c2ccc(OC)cc2)c(OC)c1 | 20% | 15 | 5% | 45
CN1C(=O)C(CCC(=O)O)NC1=S (stereo not drawn) | 114% | -1 | 0% | 36
Cc1cc(-c2nnc(-c3cc4ccccc4oc3=O)o2)c(C)n1-c1ccccc1 | ? | 32* | ? | 36
COc1ccccc1OCC(=O)NCC1CCCN(C(=O)c2ccccc2C(C)=O)C1 (stereo not drawn) | 17µM* | -1 | 6% | 5
Cc1cc(C)c(S(=O)(=O)N2CCN(C(=O)CCOc3ccccc3C)CC2)c(C)c1 | ? | . | 13µM* | .
O=C(CNCc1ccc(Cl)cc1)Nc1ccc2c(c1)OCCO2 | 32% | 20 | -9% | 28
COc1ccc(N2C(=O)CN(Cc3cc(OC)c(OC)c(OC)c3)C2=S)cc1 | 10% | 10 | ? | -8
NCCNC(=O)c1ccc(Cl)cn1 | -14% | -6 | -11% | -5
O=C(Nc1cccc(S(=O)(=O)N2CCOCC2)c1)C1=NN(c2ccccc2)C(=O)CC1 | -23% | -5 | ? | -15
COc1ccc(C(=O)NNC(=O)c2snnc2C)cc1 | -10% | 17 | 13% | 42*
CSS(=O)(=O)c1cccc2cccnc12 | -6% | 2 | -12% | 23
CC(C)(C)NC(=O)c1ccccc1-c1nc(-c2ccccc2Cl)no1 | 2.1µM* | 25* | 30% | 30
Nc1ccc2oc(=O)c(-c3ccccc3)cc2c1 | 53% | 36* | . | 56*
C=CCn1c(CNC(=O)c2ccco2)nnc1SCC(=O)c1ccccc1 | i | 12* | 39%[5.75 µM] | 24
c1ccc(-c2noc(-c3ccco3)n2)nc1 | . | 29* | 224% | 36*
Cc1ccccc1C(=O)N(C)c1ccccc1C(=O)NCc1ccccc1 | 35% | -3 | 5% | -10
COc1ccc(C)c2sc(=NC(=O)c3ccc(C(C)=O)cc3)n(C)c12 | 340% | 38* | 274% | 67*
COc1cccc(C(=O)Cn2c(=N)n(C)c3ccccc32)c1 | 29% | 31* | 62% | 30
CN(C)C(=O)c1cc(C(=O)c2ccc(C(F)(F)F)cc2F)c[nH]1 | 187% | 42* | i | 92*
COc1cc(NC(=O)c2cnn3c(C(F)F)cc(C4CC4)nc23)c(OC)cc1Cl | -11%[5.75 µM] | -2 | 3% | -5
Fc1ccc(CNc2ccc(CNc3ncn[nH]3)cc2)cc1 | 2%[5.75 µM] | 22* | 67% | 26
SMILES | Pf growth 96h | Cycloheximide cs | Pf growth 48h | Shiga inhibitor
O=C(Nc1ccc(-c2cn3ccsc3n2)cc1)C1CC1 | 9.3µM* | 61* | -3% | 43*
C[C@H]1CCCC(=O)CCCCCc2cc(O)cc(O)c2C(=O)O1 | 9.3µM* | -4 | 4.1µM* | -4
CCCCC(=O)OC1CCC2C3CCc4cc(O)ccc4C3CC[C@]12C (stereo partly drawn) | -18% | . | -18% | .
O=C1N(c2ccc(Cl)cc2)C(c2cccnc2)N2CCCN12 (stereo not drawn) | ? | 26 | 9% | 108*
COc1cc(OC)cc(C(=O)Nc2ncc3c(n2)CC(C)CC3=O)c1 (stereo not drawn) | -26% | 4 | -21% | 18
Clc1ccc2[nH]c3c(c2c1)CCc1cn[nH]c1-3 | 64% | 29* | 0% | 70*
Cn1ncc2c(Nc3ccc(Cl)c(Cl)c3)ncnc21 | 4% | 36* | 13% | 35
Cc1ccccc1OCCNc1ccc(C(F)(F)F)cc1[N+](=O)[O-] | 35% | 20* | -1% | 49
CC1CC(C)CN(c2ncnc3c2cnn3-c2ccc(Cl)cc2)C1 (stereo not drawn) | 292% | 59* | 303% | 105*
CCCN1CCN(C(=O)c2cc(COc3ccc(F)cc3F)on2)CC1 | 0% | 11 | 31% | 29
CCC(C)[C@@H](NC(=O)OC(C)(C)C)c1nnc(S(=O)(=O)Cc2cccc(C)c2)o1 (stereo partly drawn) | -9% | 31* | -1% | 77*
COC(=O)c1ccc(N2CCN(C)CC2)c(NC(=O)c2cccs2)c1 | 20% | 13 | 22% | -3
CC(Sc1nnc(-c2ccncc2)n1C)C(=O)NCC1CCCO1 (stereo not drawn) | 19% | . | -9% | .
COc1cc2cc(CN(Cc3cccs3)C(=S)Nc3ccccc3)c(=O)[nH]c2cc1OC | -1% | -1 | 12µM* | -10
Cc1ccc(Nc2ncccc2C(N)=O)cc1 | 157% | 94* | 193% | 119*
CCC(Cc1ccccc1)NS(=O)(=O)c1csc(C(N)=O)c1 (stereo not drawn) | 60% | 10 | 17% | -14
COCCNC(C(=O)Nc1ccc(C)cc1[N+](=O)[O-])c1ccccc1 (stereo not drawn) | 36% | 28* | 39% | 38
CCc1ccc(NC(=O)[C@H](C)NC(=O)C2CCN(C(=O)[C@@H](N)C(C)C)CC2)cc1 | 18% | -1 | -12% | -2
COc1ccc(C2N(S(=O)(=O)c3ccccc3)CCN2S(=O)(=O)c2ccc(C)cc2)cc1 (stereo not drawn) | 9.3µM* | 6 | . | -11
Cc1ccc(C(=O)N(C)CC(=O)Nc2cccc(C)c2C)o1 | 15% | -1 | -8% | -4
CC(C)(C)n1ncc2c(=O)n(CC(=O)NCc3ccccc3)cnc21 | 66% | 20* | 473% | 37*
C=CCNC(=S)/N=c1\sccn1C | 4% | 15* | -15% | 26
CCCCC(=O)Nc1cccc2c1C(=O)N(c1ccccc1)C2=O | 0.93µM* | -1 | 3% | -9
CN(C(=O)CSc1ncnc2sccc12)c1c(N)n(Cc2ccccc2)c(=O)[nH]c1=O | 42% | 1 | 22% | -10
